Source: publication PMC4336329 (PLoS ONE, 2015)
Hit rate of the full screen: of about 310,000 compounds, about 14,000 (4.5%) showed an effect of 50% or more. Effects have a minus sign here. Shown is part of a subset that was picked to be rich in strong results.

molecular target: human ether-à-go-go-related gene (hERG) potassium channel (human, UniProt Q12809); experiment: primary screen, population patch clamp on CHO cells stably expressing hERG; higher = less effect of the substance
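Also: peak tail current of the secondary pulse compared with the same well before compound.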

Chain of human ether-à-go-go-related gene (hERG) potassium channel (Q12809 whole entry, looked up): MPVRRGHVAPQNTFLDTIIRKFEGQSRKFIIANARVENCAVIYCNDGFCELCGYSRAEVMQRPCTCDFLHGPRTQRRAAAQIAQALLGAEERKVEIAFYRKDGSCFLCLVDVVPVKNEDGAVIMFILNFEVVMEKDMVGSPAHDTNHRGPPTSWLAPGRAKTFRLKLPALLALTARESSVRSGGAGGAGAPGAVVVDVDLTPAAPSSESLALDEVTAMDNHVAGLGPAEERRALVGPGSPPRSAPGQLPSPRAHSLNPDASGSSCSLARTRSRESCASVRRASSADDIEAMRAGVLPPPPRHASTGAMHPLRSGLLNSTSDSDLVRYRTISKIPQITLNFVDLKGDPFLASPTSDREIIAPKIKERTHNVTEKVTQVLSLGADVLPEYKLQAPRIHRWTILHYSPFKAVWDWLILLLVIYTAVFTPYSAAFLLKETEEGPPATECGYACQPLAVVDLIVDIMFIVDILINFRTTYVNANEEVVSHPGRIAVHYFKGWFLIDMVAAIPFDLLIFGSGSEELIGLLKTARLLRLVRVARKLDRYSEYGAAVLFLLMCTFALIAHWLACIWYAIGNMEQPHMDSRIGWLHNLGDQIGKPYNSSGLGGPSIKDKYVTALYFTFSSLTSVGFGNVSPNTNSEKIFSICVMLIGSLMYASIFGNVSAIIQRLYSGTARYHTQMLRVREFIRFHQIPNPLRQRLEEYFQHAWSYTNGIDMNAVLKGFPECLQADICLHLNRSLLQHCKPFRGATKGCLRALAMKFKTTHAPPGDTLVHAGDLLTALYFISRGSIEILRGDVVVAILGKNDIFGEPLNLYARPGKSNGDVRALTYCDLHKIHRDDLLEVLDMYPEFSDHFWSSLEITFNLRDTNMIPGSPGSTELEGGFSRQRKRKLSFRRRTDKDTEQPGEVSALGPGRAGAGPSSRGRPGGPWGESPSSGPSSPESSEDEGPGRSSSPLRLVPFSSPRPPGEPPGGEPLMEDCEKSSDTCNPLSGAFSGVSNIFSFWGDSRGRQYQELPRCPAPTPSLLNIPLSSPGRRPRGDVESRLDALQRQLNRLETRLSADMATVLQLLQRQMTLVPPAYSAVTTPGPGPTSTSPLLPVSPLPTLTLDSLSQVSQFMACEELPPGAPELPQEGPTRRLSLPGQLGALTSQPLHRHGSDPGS

Row | SMILES | hERG current change (%, negative = inhibition) at 10uM [%]
1 | Cc1onc(-c2ccccc2Cl)c1C(=O)N1CCC(C)CC1 | 4
2 | COc1ccc(-c2cccc(C(=O)Nc3ccc(C)cc3)c2)cc1 | 16.9
3 | Cc1csc(N)n1 | 7.04
4 | CN(C)S(=O)(=O)c1cccc(COc2ccccc2C(=O)Nc2ccccc2)c1 | -14.4
5 | Cc1ccc([N+](=O)[O-])c(OCCN2CCCCCC2)c1.O=C(O)C(=O)O | -34
6 | CSC1=NCCN1C(=O)COc1ccccc1 | 11.3
7 | COc1ccc(C2C(C#N)=C(N)Oc3n[nH]c(C)c32)cc1Cn1nnc2ccccc21 (stereo not drawn) | -8.03
8 | CC(C)(C)c1nc2ccc([N+](=O)[O-])cc2[nH]1 | -77.7
9 | C#CCNC(=O)C1=C[C@H](c2coc3ccccc3c2=O)[C@@H](CCCO)[C@H](OCC)O1 | -23.3
10 | CCCCCCCN1CCC(=O)N([C@H](CO)c2ccccc2)CC1 | -63.7
11 | C1CCCCCC2(CCCCC1)OCC(CN1CCOCC1)O2 (stereo not drawn) | -20.5
12 | CN(C)/C=C/C(=O)c1ccc2noc(-c3cccc(F)c3)c2c1 | -50.2
13 | CN(C)CC(c1ccccc1)c1ccccc1.Cl | 5.32
14 | C=CCNC(=O)c1cc(-c2ccccc2O)on1 | 8.16
15 | Cn1c(Cc2csc(N)n2)nnc1SCC(=O)NCc1ccccc1 | 1.12
16 | Cc1cc2c(cc1C)N(Cc1ccc(Cl)cc1)C1=NCCCN12 | -69.8
17 | CN(CCCCOc1ccc(F)cc1)Cc1ccccc1.O=C(O)C(=O)O | -54.7
18 | COc1cc(OC)c2c(-c3ccccc3)cc(=O)oc2c1C(CCN1CCCC1)c1ccc2c(c1)OCO2 (stereo not drawn) | -46.9
19 | Cc1ccc(N(Cc2ccccc2)C(=O)c2cccc(S(=O)(=O)N3CCOCC3)c2)cc1 | -74.5
20 | CN(C)c1ccc(C(CNS(=O)(=O)c2ccc([N+](=O)[O-])cc2)N2CCCC2)cc1 (stereo not drawn) | -47.2
21 | CCn1c(SCC(=O)c2ccccc2)nnc1-c1cccs1 | -14.8
22 | O=C(c1cccn2c(=O)c3ccccc3nc12)N1CCC2(CC1)OCCO2 | 5.98

Row | SMILES | hERG current change (%, negative = inhibition) at 10uM [%]
23 | Cc1ccc(N2CC(C(=O)NCc3n[nH]c(=O)c4ccccc34)CC2=O)cc1C (stereo not drawn) | -13.5
24 | COc1cccc(CNC(=O)C2=C(C)C(=O)OC23CCC(C)CC3)c1 (stereo not drawn) | -5.65
25 | O=C(NCCCn1ccnc1)/C(=C\c1ccccc1F)NC(=O)c1ccccc1 | -75
26 | O=C(CSC1=Nc2ccccc2C2=NC(CC(=O)NCc3ccco3)C(=O)N12)NCc1ccco1 (stereo not drawn) | 7.61
27 | Cc1ccc(/C=C/C(=O)NCC2COc3ccccc3O2)o1 (stereo not drawn) | -18.2
28 | O=C(CCN1C(=O)C2C3CCC(C3)C2C1=O)OCC(=O)c1ccccc1 (stereo not drawn) | 9.98
29 | CCCCn1c(-c2cccc(Br)c2)nc2cc3[nH]c(=O)c(C(C)C)nc3cc21 | 4.08
30 | C/C(=N\NC(=O)c1ccc(CN2CCOCC2)cc1)c1cccc([N+](=O)[O-])c1 | -19.5
31 | O=C(CCC(=O)N1CCN(c2cccc(Cl)c2)CC1)N1CCN(c2ccccc2)CC1 | -55.6
32 | Cc1ccc2c(ccc(=S)n2C)c1 | 22.1
33 | OCCNc1nc(N2CCCC2)nc(N2CCCC2)n1 | -2.85
34 | Cl.OC(c1cccc(Cl)c1)(c1cccc(Cl)c1)C1CN2CCC1CC2 (stereo not drawn) | -81.8
35 | CC(C)NC(=O)CN1CCC(c2nc3ccccc3[nH]2)CC1 | -8.64
36 | CCC1(OC(=O)CN)C(=O)OCc2c1cc1n(c2=O)Cc2cc3ccccc3nc2-1.Cl (stereo not drawn) | 8.16
37 | O=c1nc2n(c3c4c(sc13)CCC4)CCC2 | 5.51
38 | O=C(N/C=C/c1ccccc1)Nc1ccc(Cl)cc1 | 10.3
39 | O=C(NCCCCNC(=O)c1ccc(F)cc1)c1ccc(F)cc1 | 13.3
40 | COc1ccc(OC)c(C(c2nnnn2C2CCCC2)N2CCc3ccccc3C2)c1 (stereo not drawn) | -11.1
41 | Cc1ccc(S(=O)(=O)NCCCCCC(=O)N(C)C)cc1 | 6.32
42 | Nc1c(-c2cccc(Cl)c2)cnc2c(-c3ccccc3)cnn12 | 13.9
43 | CC(=C/c1ccco1)/C=N/NC(=O)CSc1nnc(SCc2ccc(C)cc2)s1 | -3.37
44 | Cc1ccc(N(C(=O)c2cccs2)C2C=CS(=O)(=O)C2)cc1 (stereo not drawn) | -24.4

Row | SMILES | hERG current change (%, negative = inhibition) at 10uM [%]
45 | c1ccc(Nc2c(-c3ccco3)nc3ccccn23)cc1 | 9.75
46 | Cc1ccc2cc(CNCCc3ccccc3C)c(=O)[nH]c2c1 | -69.7
47 | CC(=O)N1CCN(c2ccccc2NC(=O)COc2ccc(Cl)cc2Cl)CC1 | -22.3
48 | CSc1ccccc1C(=O)N1CCC(CCC(=O)NCc2ccc(F)cc2)CC1 | -12.4
49 | CN(c1ccccc1)S(=O)(=O)c1cc(C(=O)NCCCn2ccnc2)ccc1Cl | -60.3
50 | Cc1cc(N2CCN(c3ccccc3)CC2)nc(-n2nc(C)cc2C)n1 | -63.2
51 | O=C(CC1C(=O)NCCN1Cc1ccccc1)NCCN1CCCCC1=O (stereo not drawn) | 19.1
52 | COC(=O)c1sccc1Oc1ccc(F)cc1[N+](=O)[O-] | 1.74
53 | CCOC(=O)c1ccc(NS(=O)(=O)c2cc3c4c(c2)CCN4C(=O)CC3)cc1 | -9.74
54 | Cl.O=C(NCC(c1cccs1)N1CCOCC1)c1cc2ccccc2o1 (stereo not drawn) | -15.7
55 | CN(C)C(=O)Cn1c(SCC(=O)NC2CCCCC2)nc2ccccc21 | 7.7
56 | CCCNC(=O)c1ccc(S(=O)(=O)c2ccc(OC)cc2)c([N+](=O)[O-])c1 | -31.2
57 | CC1CC(C(F)(F)F)n2ncc(C(=O)O)c2N1 (stereo not drawn) | 11.5
58 | O=C(CN(Cc1ccc(F)cc1)C(=O)c1csnn1)NCc1ccc2c(c1)OCO2 | -64.5
59 | COc1cc2c(cc1OC)CN(S(=O)(=O)c1cccc(F)c1)CC2 | 18.6
60 | O=C(O)c1c2c(nc3ccc(Cl)cc13)CCC2 | 4.39
61 | CCCCCCCCCCCCCCCCn1cc[n+](C)c1.[Br-] | -18.4
62 | CCN1C[C@]2(COC)CC[C@H](OC)[C@@]34C1[C@]1(OCO[C@@]15C[C@H](OC)[C@H]1C[C@@H]3[C@@H]5[C@H]1OC)[C@@H](O)[C@H]24 | 10.5
63 | COc1ccc(OCC(=O)Nc2ccccc2O)cc1 | -12.5
64 | OC1CCN(Cc2ccc3ccccc3c2)CC1 | 13.4
65 | COC(=O)c1ccc(CN2CCC(Oc3cccc(C(=O)N4CCCC4)c3)CC2)cc1 | -50.8
66 | COc1ccc2c(C)cc(SCc3c(C)noc3C)nc2c1 | -17

Row | SMILES | hERG current change (%, negative = inhibition) at 10uM [%]
67 | CNS(=O)(=O)c1cc(OC)ccc1OC | 13.2
68 | COc1cccc(C(=O)N(C)CC2CCN(CCc3cccc(C(F)(F)F)c3)CC2)c1 | -70.8
69 | COc1ccccc1C1CCN(Cc2ccccc2)CC1 | -34.5
70 | CCOc1ccccc1N1CCN(C(=O)CCCN2C(=O)c3cccc4cccc(c34)C2=O)CC1 | -8.72
71 | CCCCC(=O)NC1(C(F)(F)F)C(=O)Nc2c1c(=O)n(C)c(=O)n2C (stereo not drawn) | -4.15
72 | COCC(=O)N1CCC(Oc2ccc(C(=O)NC(C)c3csc(C)n3)cc2)CC1 (stereo not drawn) | 10.4
73 | c1ccc2c(CCNc3ncnc4nc[nH]c34)cccc2c1 | -6.53
74 | CN(CCC(=O)Nc1ccc(Cl)cc1)Cc1ccccc1.Cl | -39.9
75 | O=C(O)c1ccc(-n2ccnc2)c([N+](=O)[O-])c1 | 32.1
76 | C/C(=N\Nc1ccc([N+](=O)[O-])cc1)c1ccc(O)cc1 | -1.55
77 | O=Cc1ccc(OCCCOc2cccc3cccnc23)cc1 | -54.3
78 | Cc1cc(C(=O)N/N=C/C=C/c2ccc(Br)cc2)n[nH]1 | 9.77
79 | CCCCNC(=O)CSc1nc2cc3c(cc2c(=O)n1CCCN(CC)CC)OCO3 | -62.6
80 | O=C1CCN(CCCc2ccccc2)CCN1[C@H](CO)Cc1ccccc1 | -40.6
81 | N#Cc1ccc(Cn2cc(C=O)c3ccccc32)cc1 | -80.8
82 | N/C(=N\OC(=O)c1ccccc1Br)c1ccc([N+](=O)[O-])cc1 | -14.4
83 | CN(C)C1=NC[C@H](Cc2ccccc2)N1CC1CCCCCC1 | -27.8
84 | COc1ccc(S(=O)(=O)NCc2ccccn2)cc1NC(=O)c1ccc(C)cc1 | -16.5
85 | O=C(O)c1ccccc1C(=O)Nc1ccc(S(=O)(=O)N2CCCC2)cc1 | 22.3
86 | CCCCOC(=O)c1ccc(NC(=O)C(=O)NCCN(C)C)cc1 | -28.9
87 | COc1ccccc1Nc1nn2c(=O)c3ccc(C(=O)N4CCCCC4)cc3nc2s1 | 3.25
